Results on 17 compounds are retold here after PubChem BioAssay (Tox21).

Results filed as inconclusive are left out. Calls of active or inactive are those of the source. Unless noted, calls come from the whole dose curve; as a rule, active = well fitted curve in the direction sought with a large enough effect in the repeat runs; inconclusive = weak or mixed curves; inactive = no such curve, though single readings can be large; an effect the other way counts as inactive or inconclusive.

Assay [1] in a line: qHTS assay to identify small molecule antagonists of the thyroid receptor (TR) signaling pathway (AID 743065). Note: nearly all actives have a fitted effect of over 55% in size. Note: potency is the fitted concentration of half-maximal effect. The gist of the method: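 GH3.TRE-Luc rat pituitary cells (two TREs driving luciferase) were dosed with compound, then stimulated with 1 nM T3 (final) for 23.5 h at 37 C. ONE-Glo luminescence was the read-out, with CellTiter-Fluor fluorescence as the cytotoxicity counter-screen.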
For orientation: qHTS replaces the single test concentration by a dilution series.

Assay [2] relates to thyroid hormone receptor (rat, GH3 cells). Nature of the assay: qHTS assay to identify small molecule agonists of the thyroid receptor (TR) signaling pathway (AID 743066; calls by dose curve).
The nature of assay [3]: qHTS assay to identify small molecule antagonists of the estrogen receptor alpha (ER-alpha) signaling pathway - cell viability counter screen (AID 743074; calls by dose curve;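 note: HEK293 cells carrying ER-alpha-UAS-bla reporter stimulated with 17beta-estradiol; nearly all actives have a fitted effect of over 45% in size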).
Assay [4] is described as follows: qHTS assay to identify small molecule antagonists of the estrogen receptor alpha (ER-alpha) signaling pathway using the BG1 cell line - cell viability counter screen (AID 743081).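 Note: compound given together with 17beta-estradiol as the ER stimulus; series mostly up to about 70 µM; nearly all actives have a fitted effect of over 45% in size.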
For assay [5], the target named is Aromatase (Homo sapiens) (UniProt P11511). In words: qHTS assay to identify aromatase inhibitors (AID 743083). Note: nearly all actives have a fitted effect of over 55% in size. Note: potency is the fitted concentration of half-maximal effect.
A short description of assay [6]: qHTS assay to identify aromatase inhibitors - cell viability counter screen (AID 743084).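 Note: cells stimulated with testosterone during compound exposure; nearly all actives have a fitted effect of over 55% in size.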 Note: potency is the fitted concentration of half-maximal effect.
For assay [7], the target named is Aryl hydrocarbon receptor (Homo sapiens) (UniProt P35869). In words: qHTS assay to identify small molecule that activate the aryl hydrocarbon receptor (AhR) signaling pathway (AID 743085).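 Note: HG2L7.5c1 human HepG2 liver cells with stably integrated DRE-driven firefly reporter; series mostly up to about 70 µM; nearly all actives have a fitted effect of over 15% in size.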 The gist of the method:
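A multiplexed format paired cell viability (CellTiter-Fluor fluorescence) with AhR-dependent luciferase output (ONE-Glo luminescence) in the same wells of HepG2 DRE-luc cells after 24 h compound exposure at 37C.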

A short description of assay [8]: qHTS assay to identify small molecule that activate the aryl hydrocarbon receptor (AhR) signaling pathway - cell viability counter screen (AID 743086).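 Note: HepG2 liver cells carrying the AhR DRE luciferase reporter; series mostly up to about 70 µM; nearly all actives have a fitted effect of over 45% in size.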 In a few lines: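 HepG2-AhR-luc (HG2L7.5c1) cells, 4000/well, treated 24 h at 37 C with compound; viability measured as CellTiter-Fluor fluorescence after 30 min in the same wells as the luciferase read.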
Assay [9] can be described thus: qHTS assay to identify small molecule antagonists of the peroxisome proliferator-activated receptor gamma (PPARg) signaling pathway - cell viability counter screen (AID 743194). Note: nearly all actives have a fitted effect of over 55% in size. The gist of the method:
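Cytotoxicity counter screen in PPARg-bla HEK293H cells, same wells as reporter assay. Compounds plus 50 nM rosiglitazone (final) for 17 h at 37 C, then viability read by CellTiter-Glo luminescence.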

Assay [10] can be described thus: qHTS assay for small molecule agonists of the antioxidant response element (ARE) signaling pathway - cell viability counter screen (AID 743203; calls by dose curve; note: nearly all actives have a fitted effect of over 55% in size). The gist of the method: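 Seeded at 2,000 cells/well, ARE-bla HepG2 cells were incubated 5 hrs before compound addition. After 16 hrs of treatment at 37C with 5% CO2, CellTiter-Glo reagent was added and luminescence read 30 min later.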

A short description of assay [11]: qHTS assay for small molecule activators of the heat shock response signaling pathway - cell viability counter screen (AID 743209). Note: nearly all actives have a fitted effect of over 50% in size. The gist of the method:
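First, HSE-bla HeLa cells were seeded at 1500 cells/well and kept overnight at 37 C. Next, compounds were pinned in and incubated 5 h. After the FRET substrate step, CellTiter-Glo was added and luminescence read 30 min later.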

The target of assay [12] is Peroxisome proliferator-activated receptor gamma (Homo sapiens) (UniProt P37231). In words: qHTS assay to identify small molecule antagonists of the peroxisome proliferator-activated receptor gamma (PPARg) signaling pathway (AID 743191; calls by dose curve; note: series mostly up to about 63 µM; nearly all actives have a fitted effect of over 30% in size). In a few lines: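 GeneBLAzer PPARg UAS-bla HEK293H cells, 5 h post-plating, exposed to compounds 17 h at 37C. LiveBLAzer B/G FRET substrate added for 1 h at room temperature; beta-lactamase reporter read by fluorescence intensity.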

A short description of assay [13]: qHTS assay for small molecule agonists of the antioxidant response element (ARE) signaling pathway (AID 743202; active = well fitted activation curve with a large enough effect in the signal ratio in the repeat runs, not every such curve was filed as active; the % refers to the signal ratio). In a few lines: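 Agonist mode reporter screen: HepG2 cells with ARE-controlled beta-lactamase are incubated with test compounds for 16 h at 37 C, and beta-lactamase activity is measured as fluorescence of cleaved B/G FRET substrate.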
A short description of assay [14]: qHTS assay for small molecule activators of the heat shock response signaling pathway (AID 743210; active = well fitted activation curve with a large enough effect in the signal ratio in the repeat runs, with a control signal flat, not every such curve was filed as active; the % refers to the signal ratio;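 note: HeLa cells with beta-lactamase reporter driven by heat shock elements; series mostly up to about 63 µM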). In a few lines: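 Quantitative high-throughput format using an engineered HeLa line in which heat shock response elements drive beta-lactamase; after 5 h with compound, cells received a B/G FRET substrate and fluorescence was read.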
Assay [15] concerns the target Estrogen receptor (Homo sapiens) (UniProt P03372). Nature of the assay: qHTS assay to identify small molecule agonists of the estrogen receptor alpha (ER-alpha) signaling pathway (AID 743075; calls by dose curve;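 note: HEK293 GripTite cells with ER-alpha and UAS-driven beta-lactamase reporter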).
A short description of assay [16]: qHTS assay to identify small molecule antagonists of the estrogen receptor alpha (ER-alpha) signaling pathway using the BG1 cell line (AID 743080; calls by dose curve;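 note: BG1 cells stimulated with 17beta-estradiol alongside compound; nearly all actives have a fitted effect of over 25% in size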; note: potency is the fitted concentration of half-maximal effect). The gist of the method:
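Luminescence from a 4×ERE-luciferase reporter in BG1-Luc-4E2 cells served as read-out. Cells, pre-cultured 5 days in stripped-serum phenol-red-free medium, were exposed to compound with 17beta-estradiol co-stimulation for 21.5 h at 37 C.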

The target in assay [17] is Peroxisome proliferator-activated receptor gamma (Homo sapiens) (UniProt P37231). Nature of the assay: qHTS assay to identify small molecule agonists of the peroxisome proliferator-activated receptor gamma (PPARg) signaling pathway (AID 743094; active = well fitted activation curve with a large enough effect in the signal ratio in the repeat runs, not every such curve was filed as active; the % refers to the signal ratio). The gist of the method:
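Quantitative HTS agonist mode: stable HEK293H line with UAS-beta-lactamase reporter under PPARg control, 17 h compound exposure at 37C, fluorescence after 1 h FRET substrate loading at room temperature.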

Assay [18] deals with Estrogen receptor (Homo sapiens) (UniProt P03372). Nature of the assay: qHTS assay to identify small molecule antagonists of the estrogen receptor alpha (ER-alpha) signaling pathway (AID 743069; active = well fitted curve in the direction sought with a large enough effect in the signal ratio in the repeat runs, not every such curve was filed as active; the % refers to the signal ratio). The gist of the method:
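Reporter cells (ER-alpha-bla, HEK293 background) are conditioned overnight in stripped-serum medium (2% charcoal-stripped FBS). Compound and 17beta-estradiol exposure runs 18 hr at 37C, 5% CO2.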

The target is the same in assay [19]. Nature of the assay: qHTS assay to identify small molecule agonists of the estrogen receptor alpha (ER-alpha) signaling pathway using the BG1 cell line (AID 743079). Note: nearly all actives have a fitted effect of over 20% in size.

Sequence of Aromatase (Homo sapiens) (P11511 whole entry, looked up): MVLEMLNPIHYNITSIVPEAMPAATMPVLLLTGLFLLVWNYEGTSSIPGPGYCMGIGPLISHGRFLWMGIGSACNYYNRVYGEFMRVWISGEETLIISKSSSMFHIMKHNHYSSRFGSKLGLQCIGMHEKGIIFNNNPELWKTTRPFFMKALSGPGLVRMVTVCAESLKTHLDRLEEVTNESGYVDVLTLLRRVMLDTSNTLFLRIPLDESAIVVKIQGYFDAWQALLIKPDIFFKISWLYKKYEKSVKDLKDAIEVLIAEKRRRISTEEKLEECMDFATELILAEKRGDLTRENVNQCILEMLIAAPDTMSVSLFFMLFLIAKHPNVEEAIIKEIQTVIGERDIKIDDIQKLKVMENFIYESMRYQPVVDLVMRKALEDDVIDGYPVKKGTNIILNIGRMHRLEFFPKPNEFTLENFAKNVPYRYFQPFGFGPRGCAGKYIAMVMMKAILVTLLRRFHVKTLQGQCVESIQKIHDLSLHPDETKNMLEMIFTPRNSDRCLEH
Sequence of Peroxisome proliferator-activated receptor gamma (Homo sapiens) (P37231 whole entry, looked up): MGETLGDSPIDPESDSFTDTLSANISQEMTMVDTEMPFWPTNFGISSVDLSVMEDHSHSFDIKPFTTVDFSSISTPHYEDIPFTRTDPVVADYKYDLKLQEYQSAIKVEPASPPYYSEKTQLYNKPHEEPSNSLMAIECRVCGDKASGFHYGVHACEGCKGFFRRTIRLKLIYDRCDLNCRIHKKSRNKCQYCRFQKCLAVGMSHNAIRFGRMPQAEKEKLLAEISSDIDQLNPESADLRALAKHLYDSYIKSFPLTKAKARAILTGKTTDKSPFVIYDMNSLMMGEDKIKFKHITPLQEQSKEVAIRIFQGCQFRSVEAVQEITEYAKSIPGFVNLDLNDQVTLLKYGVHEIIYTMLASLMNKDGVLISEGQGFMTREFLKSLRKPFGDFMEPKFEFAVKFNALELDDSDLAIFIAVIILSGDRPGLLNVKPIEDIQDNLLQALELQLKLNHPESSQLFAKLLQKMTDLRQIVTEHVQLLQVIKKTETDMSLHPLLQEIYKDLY
Sequence of Aryl hydrocarbon receptor (Homo sapiens) (P35869 whole entry, looked up): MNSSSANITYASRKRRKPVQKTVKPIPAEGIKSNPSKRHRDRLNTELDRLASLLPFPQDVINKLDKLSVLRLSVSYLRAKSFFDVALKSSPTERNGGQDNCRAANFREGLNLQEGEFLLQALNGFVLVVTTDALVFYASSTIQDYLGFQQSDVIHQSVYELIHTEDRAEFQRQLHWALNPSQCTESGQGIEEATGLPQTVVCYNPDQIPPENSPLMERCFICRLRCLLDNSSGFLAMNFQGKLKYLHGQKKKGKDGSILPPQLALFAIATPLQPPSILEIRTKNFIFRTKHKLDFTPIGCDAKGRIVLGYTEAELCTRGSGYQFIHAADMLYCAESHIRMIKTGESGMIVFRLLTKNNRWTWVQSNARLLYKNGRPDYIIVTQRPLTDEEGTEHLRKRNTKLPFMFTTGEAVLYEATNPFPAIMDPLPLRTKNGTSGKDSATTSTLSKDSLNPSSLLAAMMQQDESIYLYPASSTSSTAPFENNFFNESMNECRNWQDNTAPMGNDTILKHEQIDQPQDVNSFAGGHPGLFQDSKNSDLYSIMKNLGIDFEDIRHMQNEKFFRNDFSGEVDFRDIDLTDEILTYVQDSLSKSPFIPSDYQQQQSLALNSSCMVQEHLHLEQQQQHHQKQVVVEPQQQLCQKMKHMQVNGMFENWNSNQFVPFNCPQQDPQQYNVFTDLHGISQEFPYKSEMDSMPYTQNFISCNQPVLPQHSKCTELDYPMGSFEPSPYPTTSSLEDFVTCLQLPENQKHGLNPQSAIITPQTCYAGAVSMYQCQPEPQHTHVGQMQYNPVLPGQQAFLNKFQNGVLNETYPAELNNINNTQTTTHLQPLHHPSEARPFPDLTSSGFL
Sequence of Estrogen receptor (Homo sapiens) (P03372 whole entry, looked up): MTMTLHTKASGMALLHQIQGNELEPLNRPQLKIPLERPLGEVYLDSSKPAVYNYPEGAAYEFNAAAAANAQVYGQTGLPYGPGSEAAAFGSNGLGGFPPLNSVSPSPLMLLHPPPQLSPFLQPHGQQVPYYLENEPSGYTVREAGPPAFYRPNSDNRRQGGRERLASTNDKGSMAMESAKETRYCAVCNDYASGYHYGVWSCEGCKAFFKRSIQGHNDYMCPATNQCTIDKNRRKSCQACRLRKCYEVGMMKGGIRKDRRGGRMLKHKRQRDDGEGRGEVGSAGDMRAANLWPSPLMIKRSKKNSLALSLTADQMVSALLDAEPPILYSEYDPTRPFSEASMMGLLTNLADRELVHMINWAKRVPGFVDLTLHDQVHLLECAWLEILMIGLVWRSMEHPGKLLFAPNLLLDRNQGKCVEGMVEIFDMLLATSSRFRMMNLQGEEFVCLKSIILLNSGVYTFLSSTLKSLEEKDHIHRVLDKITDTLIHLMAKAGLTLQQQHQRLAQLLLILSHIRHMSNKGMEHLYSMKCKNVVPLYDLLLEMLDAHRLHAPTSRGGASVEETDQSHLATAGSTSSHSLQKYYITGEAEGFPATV

With `O=C(O)c1cc(C(=O)O)cc([N+](=O)[O-])c1`, the Potency entry in assay [1], in assay [4], in assay [5], in assay [6], in assay [7] and in [8] was “inactive” in each case. The Potency result in assay [9] and in [10] was “inactive” in each case. Further, the outcome in [2], in [3] and in assay [11] was inactive.
For `CC(O)C(C)O` (stereo not drawn), the Potency result in assay [1], in [4], in assay [5], in assay [6], in assay [7] and in assay [8] was “inactive” each time. For the same compound, the Potency entry in assay [12], in assay [9], in assay [13] and in [10] was “inactive” in each case. Moreover, the call in assay [3], in assay [11] and in assay [14] was inactive.
As to `O=C(N[C@@H](Cc1ccccc1)[C@@H](O)C(=O)N1C[C@@H](O)[C@@H](O)C1)c1cc2cc(Cl)ccc2[nH]1`, in assay [1], the Potency is 61.1 µM (active). Moreover, the compound was called inactive in assay [2], in assay [3] and in assay [11]. Besides, the Potency entry in assay [15], in [16], in [4], in [5], in assay [6] and in assay [7] was “inactive” throughout. The Potency result in [17], in [9] and in assay [10] was “inactive” throughout.
In the case of `Cc1ccc(S(=O)(=O)NC(=O)NC2CCCC2)cc1`, the Potency entry in assay [1], in [4], in [5], in assay [6], in assay [7] and in assay [8] was “inactive” each time. For the same compound, the Potency entry in assay [17], in [12] and in [10] was “inactive” throughout. Besides, the outcome in [2], in assay [3], in assay [11] and in assay [14] was inactive.
Regarding `Clc1ccccc1-c1nc(-c2ccncc2)no1`, the Potency result in assay [1], in [4], in assay [5], in assay [6], in assay [8] and in assay [17] was “inactive” each time. Also, the Potency result in assay [12], in [9] and in [10] was “inactive” each time. Besides, the result in [2], in assay [3], in assay [11] and in assay [14] was inactive.
For `OCCCO`, the outcome in assay [2], in assay [3], in assay [11] and in assay [14] was inactive. Moreover, the Potency entry in assay [18], in assay [15], in assay [19], in assay [16], in [4] and in assay [5] was “inactive” each time. The Potency entry in assay [6], in assay [7], in [8], in assay [17], in assay [12] and in assay [9] was “inactive” each time. The Potency result in [13] and in [10] was “inactive” in each case.
Consider `CC(=O)Oc1cccc2c1C(=O)c1c(OC(C)=O)cc(C(=O)O)cc1C2=O`, for which the Potency result in assay [1], in [4], in assay [5], in assay [6], in [7] and in assay [8] was “inactive” in each case. Moreover, the Potency result in [17], in assay [9] and in [10] was “inactive” throughout. In addition, the call in [2], in [3] and in assay [14] was inactive.
For `COc1ccc(CN(CCN(C)C)c2ncccn2)cc1`, the Potency result in assay [1], in assay [4], in assay [5], in assay [6], in assay [7] and in assay [8] was “inactive” in each case. Moreover, the Potency entry in [17], in [12], in [9] and in assay [10] was “inactive” throughout. Also, the compound was called inactive in [2], in assay [3], in [11] and in assay [14].
On to `CC1(COc2ccc(CC3SC(=O)NC3=O)cc2)CCCCC1` (stereo not drawn), for which, in assay [1], the Potency was 11.9 µM (active). In addition, the Potency entry in assay [15], in [16], in assay [4], in assay [6], in assay [8] and in assay [9] was “inactive” each time. The compound was called inactive in assay [11] and in assay [14].
`O=c1[nH]nc(-c2ccc([N+](=O)[O-])o2)o1`: the Potency result in assay [1], in [15], in assay [19], in assay [16], in [5] and in assay [7] was “inactive” each time. Further, the Potency entry in assay [17] and in assay [9] was “inactive” in each case. The outcome in [2], in assay [3] and in [14] was inactive. In addition, the Potency in assay [6] is 30.6 µM (active).
Consider `C[C@H]1C[C@H]2[C@@H]3CCC4=CC(=O)C=C[C@]4(C)[C@@]3(F)[C@@H](O)C[C@]2(C)[C@@]1(O)C(=O)COP(=O)(O)O`, for which the Potency result in assay [1], in [15], in assay [19], in assay [4], in [5] and in [6] was “inactive” each time. Besides, the Potency entry in assay [7], in [9], in assay [13] and in assay [10] was “inactive” throughout. The result in [2], in [3], in assay [11] and in assay [14] was inactive.
Turning to `Cc1ccc2c(Cl)cc(Cl)c(O)c2n1`, the Potency in assay [1] is 1.68 µM (active); in assay [16] it was 9.44 µM (active); in [5], 13.3 µM (active); in [6], 23.7 µM (active). Also, the Potency entry in assay [7], in [8], in assay [12], in assay [9], in assay [13] and in assay [10] was “inactive” in each case. Besides, the compound was classed as inactive in assay [11] and in [14].
Take `Cc1c(Nc2ncccc2C(=O)O)cccc1C(F)(F)F`: the Potency in assay [1] was 2.85 µM (active). For the same compound, the compound was called inactive in [2] and in assay [3]. The Potency result in assay [4], in assay [6], in assay [8] and in [9] was “inactive” throughout.
Turning to `CC(=O)OCC(=O)[C@@]1(O)CC[C@H]2[C@@H]3CCC4=CC(=O)C=C[C@]4(C)[C@@]3(F)[C@@H](O)C[C@@]21C`, the Potency entry in [1], in assay [4], in [5], in assay [6], in [7] and in assay [8] was “inactive” each time. Moreover, the Potency result in [12] and in assay [9] was “inactive” each time. The call in assay [2], in assay [3], in [11] and in assay [14] was inactive.
Consider `CCCCC(CC)COCCC#N` (stereo not drawn), for which the Potency entry in assay [1], in [4], in assay [5], in assay [6], in assay [7] and in assay [8] was “inactive” throughout. For the same compound, the Potency entry in [17], in assay [9], in [13] and in assay [10] was “inactive” throughout. In addition, the outcome in assay [2], in assay [3], in [11] and in assay [14] was inactive.
As for `O=C(O)c1ccc2cc(O)ccc2c1`, the Potency entry in assay [1], in assay [18], in [15], in assay [16], in [4] and in assay [5] was “inactive” each time. Moreover, the Potency entry in assay [6], in assay [7], in assay [8], in [17], in [12] and in assay [9] was “inactive” in each case. Moreover, the Potency result in assay [10] was “inactive”. For the same compound, the compound was classed as inactive in assay [2], in assay [3], in assay [11] and in assay [14].
For the compound `Cc1cc(N)n(-c2ccccc2)n1`, the Potency entry in assay [1], in [18], in [15], in assay [4], in assay [5] and in [6] was “inactive” in each case. For the same compound, the Potency entry in assay [8], in assay [12], in assay [9] and in [10] was “inactive” each time. Further, the call in assay [2], in assay [3], in [11] and in assay [14] was inactive.
